Results published in PubChem BioAssay (EPA / NIEHS).
The source made the active and inactive calls. The calls were made as follows: active = hit-call score of the fitted dose curve at least 0.9, where 1 is the maximum; inactive = score below 0.9.

Assays:
[1] = read-out: Human Leukocyte Antigen - DR isotype (HLADR), HLA-DRA (gene 3122); experiment: BSK_CASM3C_HLADR: BioMAP Diversity Plus: CASM3C Assay for Human Leukocyte Antigen - DR isotype (HLADR) Biomarker Activity (AID 2283043); settings: primary human coronary artery smooth muscle cells; actives raise or lower the signal;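 also: cell-surface HLA-DR protein level quantified by ELISA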
[2] = read-out: Macrophage colony-stimulating factor (MCSF), CSF1 (gene 1435); experiment: BSK_CASM3C_MCSF: BioMAP Diversity Plus: CASM3C Assay for Macrophage colony-stimulating factor (MCSF) Biomarker Activity (AID 2283044); settings: primary human coronary artery smooth muscle cells; actives raise or lower the signal;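 also: M-CSF protein amount quantified by ELISA after 24 h exposure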
[3] = read-out: Low-density lipoprotein receptor (LDLR), LDLR (gene 3949); experiment: BSK_CASM3C_LDLR: BioMAP Diversity Plus: CASM3C Assay for Low-density lipoprotein receptor (LDLR) Biomarker Activity (AID 2283045); settings: primary human coronary artery smooth muscle cells; actives raise or lower the signal;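 also: LDLR protein level on the cell surface quantified by ELISA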
[4] = read-out: Monocyte Chemoattractant Protein-1 (MCP1), CCL2 (gene 6347); experiment: BSK_CASM3C_MCP1: BioMAP Diversity Plus: CASM3C Assay for Monocyte Chemoattractant Protein-1 (MCP1) Biomarker Activity (AID 2283046); settings: primary human coronary artery smooth muscle cells; actives raise or lower the signal;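 also: MCP-1 level quantified by ELISA 24 h after dosing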
[5] = BSK_CASM3C_Proliferation: Cell Proliferation Assessment in the BioMAP Diversity Plus: CASM3C Assay (AID 2283047); settings: primary human coronary artery smooth muscle cells;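 also: sulforhodamine B total protein stain as relative cell number at 560 nm; sub-confluent cells exposed 48 h before staining; fitted both ways against DMSO so gain or loss of cell number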
[6] = read-out: Monokine induced gamma interferon (MIG), CXCL9 (gene 4283); experiment: BSK_CASM3C_MIG: BioMAP Diversity Plus: CASM3C Assay for Monokine induced gamma interferon (MIG) Biomarker Activity (AID 2283048); settings: primary human coronary artery smooth muscle cells; actives raise or lower the signal;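 also: MIG protein level measured by ELISA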
[7] = read-out: serum amyloid A (SAA), SAA1 (gene 6288); experiment: BSK_CASM3C_SAA: BioMAP Diversity Plus: CASM3C Assay for serum amyloid A (SAA) Biomarker Activity (AID 2283049); settings: primary human coronary artery smooth muscle cells; actives raise or lower the signal;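 also: SAA protein level quantified by ELISA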
[8] = BSK_CASM3C_SRB: Viability Assessment in the BioMAP Diversity Plus: CASM3C Assay (AID 2283050); settings: primary human coronary artery smooth muscle cells;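 also: cells exposed to compound for 24 h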
[9] = read-out: Thrombomodulin, THBD (gene 7056); experiment: BSK_CASM3C_Thrombomodulin: BioMAP Diversity Plus: CASM3C Assay for Thrombomodulin Biomarker Activity (AID 2283051); settings: primary human coronary artery smooth muscle cells; actives raise or lower the signal;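 also: thrombomodulin protein level measured by ELISA 24 h after dosing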
[10] = read-out: Tissue Factor, F3 (gene 2152); experiment: BSK_CASM3C_TissueFactor: BioMAP Diversity Plus: CASM3C Assay for Tissue Factor Biomarker Activity (AID 2283052); settings: primary human coronary artery smooth muscle cells; actives raise or lower the signal;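 also: cell surface tissue factor protein level read by ELISA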
[11] = read-out: Interferon-gamma inducible Protein 10 (IP10), CXCL10 (gene 3627); experiment: BSK_hDFCGF_IP10: BioMAP Diversity Plus: hDFCGF Assay for Interferon-gamma inducible Protein 10 (IP10) Biomarker Activity (AID 2283053); settings: primary human foreskin fibroblasts; actives raise or lower the signal
In short: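 IP-10 levels, quantified by ELISA, are taken from human foreskin fibroblast cultures 24 h after chemical treatment, with DMSO serving as negative control and baseline for bidirectional analysis.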

[12] = read-out: Urokinase-type plasminogen activator receptor (uPAR), PLAUR (gene 5329); experiment: BSK_CASM3C_uPAR: BioMAP Diversity Plus: CASM3C Assay for Urokinase-type plasminogen activator receptor (uPAR) Biomarker Activity (AID 2283054); settings: primary human coronary artery smooth muscle cells; actives raise or lower the signal;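 also: cell-surface uPAR protein level quantified by ELISA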
[13] = read-out: Vascular cell adhesion molecule 1 (VCAM1), VCAM1 (gene 7412); experiment: BSK_CASM3C_VCAM1: BioMAP Diversity Plus: CASM3C Assay for Vascular cell adhesion molecule 1 (VCAM1) Biomarker Activity (AID 2283055); settings: primary human coronary artery smooth muscle cells; actives raise or lower the signal;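 also: VCAM-1 protein level quantified by ELISA on the cells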
[14] = read-out: Collagen III, COL3A1 (gene 1281); experiment: BSK_hDFCGF_CollagenIII: BioMAP Diversity Plus: hDFCGF Assay for Collagen III Biomarker Activity (AID 2283056); settings: primary human foreskin fibroblasts; actives raise or lower the signal
In short: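 hDFCGF primary human dermal fibroblasts; 24 h chemical exposure; collagen III by ELISA; bidirectional curve fit vs DMSO baseline (gain or loss of signal).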

[15] = read-out: Epidermal growth factor receptor (EGFR), EGFR (gene 1956); experiment: BSK_hDFCGF_EGFR: BioMAP Diversity Plus: hDFCGF Assay for Epidermal growth factor receptor (EGFR) Biomarker Activity (AID 2283057); settings: primary human foreskin fibroblasts; actives raise or lower the signal
In short: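 Measured by ELISA: EGFR levels on primary human foreskin fibroblasts 24 h after chemical treatment, analysed relative to DMSO with bidirectional fitting.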

[16] = read-out: Interleukin-8 (IL8), CXCL8 (gene 3576); experiment: BSK_hDFCGF_IL8: BioMAP Diversity Plus: hDFCGF Assay for Interleukin-8 (IL8) Biomarker Activity (AID 2283058); settings: primary human foreskin fibroblasts; actives raise or lower the signal
In short: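 ELISA read-out of IL-8 from primary human foreskin fibroblast cultures taken 24 h after dosing; values are bidirectional fits relative to DMSO vehicle.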

[17] = read-out: Macrophage colony-stimulating factor (MCSF), CSF1 (gene 1435); experiment: BSK_hDFCGF_MCSF: BioMAP Diversity Plus: hDFCGF Assay for Macrophage colony-stimulating factor (MCSF) Biomarker Activity (AID 2283060); settings: primary human foreskin fibroblasts; actives raise or lower the signal
In short: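 ELISA read-out of M-CSF in human dermal foreskin fibroblast cultures, 24 h after chemical dosing; gain or loss of signal fitted bidirectionally relative to DMSO baseline.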

[18] = BSK_hDFCGF_SRB: Viability Assessment in the BioMAP Diversity Plus: hDFCGF Assay (AID 2283061); settings: primary human foreskin fibroblasts;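 also: cells exposed to compound for 24 h before the read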
In short: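 Primary human foreskin fibroblasts; 24 h post-dose; fixed 10% TCA, stained 0.1% SRB, A560 read; total protein as overt cytotoxicity measure; curves fit bidirectionally vs DMSO control.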

[19] = read-out: TIMP metallopeptidase inhibitor 1 (TIMP1), TIMP1 (gene 7076); experiment: BSK_hDFCGF_TIMP1: BioMAP Diversity Plus: hDFCGF Assay for TIMP metallopeptidase inhibitor 1 (TIMP1) Biomarker Activity (AID 2283062); settings: primary human foreskin fibroblasts; actives raise or lower the signal
In short: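 ELISA readout of TIMP-1 from human dermal foreskin fibroblast cultures 24 h post-dosing. Curves were fitted in both directions against DMSO baseline, with SRB total-protein staining in parallel cultures as a cytotoxicity check.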

[20] = BSK_hDFCGF_Proliferation: Cell Proliferation Assessment in the BioMAP Diversity Plus: hDFCGF Assay (AID 2283059); settings: primary human foreskin fibroblasts;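 also: curves fitted for both rise and fall of signal versus DMSO baseline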
In short: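 Total protein read at 560 nm after 0.1% SRB staining of TCA-fixed human skin fibroblasts, […]. Activity is fitted in both directions relative to DMSO as baseline.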

Measured: AC50

CC1=CC(=O)CC(C)(C)C1
inactive: [1] | [2] | [3] | [4] | [5] | [6] | [7] | [8] | [9] | [10] | [11] | [12] | [13] | [14] | [15] | [16] | [17] | [18] | [19]

O=C(O)c1cc(N=Nc2ccc(S(=O)(=O)Nc3ccccn3)cc2)ccc1O
inactive: [1] | [2] | [3] | [4] | [6] | [7] | [8] | [9] | [10] | [11] | [12] | [13] | [14] | [15] | [16] | [17] | [18] | [19]
active: [5] 14.5 µM

O=C1OC(=O)C2C3C=CC(C3)C12 (stereo unspecified)
inactive: [1] | [2] | [3] | [4] | [5] | [6] | [7] | [8] | [9] | [10] | [11] | [12] | [13] | [14] | [15] | [16] | [17] | [18] | [19]

CC[C@H](C)C(=O)O[C@H]1C[C@@H](C)C=C2C=C[C@H](C)[C@H](CC[C@@H]3C[C@@H](O)CC(=O)O3)[C@H]21
active: [1] 19.9 µM | [4] 19.9 µM | [5] 6.08 µM | [9] 0.147 µM | [11] 35.3 µM | [14] 29.8 µM | [16] 33.8 µM | [20] 13.5 µM | [17] 27.6 µM | [18] 32.2 µM | [19] 29.9 µM
inactive: [2] | [3] | [6] | [7] | [8] | [10] | [12] | [13]

O=C(NS(=O)(=O)/C=C/c1ccccc1)c1ccc(F)cc1Cl
inactive: [1] | [2] | [3] | [4] | [6] | [7] | [8] | [9] | [10] | [11] | [12] | [13] | [14] | [15] | [16] | [17] | [18] | [19]
active: [5] 6.8 µM

CC(C)=CCC/C(C)=C\CO
inactive: [1] | [2] | [3] | [4] | [5] | [6] | [7] | [8] | [9] | [10] | [11] | [12] | [13] | [14] | [15] | [16] | [17] | [18] | [19]

CCOCCOCCOCCO
inactive: [1] | [2] | [3] | [4] | [5] | [6] | [7] | [8] | [9] | [10] | [11] | [12] | [13] | [14] | [15] | [16] | [17] | [18] | [19]

CCCCCCCCCCCCCCCO
inactive: [1] | [2] | [4] | [6] | [7] | [8] | [9] | [10] | [11] | [12] | [13] | [14] | [15] | [16] | [17] | [18] | [19]
active: [3] 31.9 µM | [5] 20 µM

C1N2CN3CN1CN(C2)C3
inactive: [1] | [2] | [3] | [4] | [5] | [6] | [7] | [8] | [9] | [10] | [11] | [12] | [13] | [14] | [15] | [16] | [17] | [18] | [19]

CC(C)CCCCCCCOC(=O)CCCCC(=O)OCCCCCCCC(C)C
inactive: [1] | [2] | [3] | [4] | [5] | [6] | [7] | [8] | [9] | [10] | [11] | [12] | [13] | [14] | [16] | [20] | [17] | [18] | [19]

Clc1nc(Cl)c(Cl)c(Cl)c1Cl
inactive: [1] | [2] | [3] | [4] | [5] | [6] | [7] | [8] | [9] | [10] | [11] | [12] | [13] | [14] | [16] | [17] | [18] | [19]

CN(C)c1ccc(N=NS(=O)(=O)O)cc1
inactive: [1] | [2] | [3] | [4] | [5] | [6] | [7] | [8] | [9] | [10] | [11] | [12] | [13] | [16] | [18] | [19]
active: [14] 4.35 µM | [17] 9.62 µM

CC(C)CCO
inactive: [1] | [2] | [3] | [4] | [5] | [6] | [7] | [8] | [9] | [10] | [11] | [12] | [13] | [14] | [16] | [17] | [18] | [19]
active: [20] 17.2 µM

CCN(C(=O)c1cc(C)cc(OC[C@H](C)Nc2ccncc2)c1)C(C)C
inactive: [1] | [2] | [3] | [4] | [5] | [6] | [7] | [8] | [9] | [10] | [11] | [12] | [13] | [14] | [16] | [20] | [17] | [18] | [19]

Cn1c(=O)c2c(ncn2C)n(C)c1=O
inactive: [1] | [2] | [3] | [4] | [5] | [6] | [7] | [8] | [9] | [10] | [11] | [12] | [13] | [14] | [16] | [17] | [18] | [19]

CC(O)CN(CCN(CC(C)O)CC(C)O)CC(C)O (stereo unspecified)
inactive: [1] | [2] | [3] | [4] | [5] | [6] | [7] | [8] | [9] | [10] | [11] | [12] | [13] | [14] | [16] | [17] | [18] | [19]

Cc1ccc(N)cc1O
inactive: [1] | [2] | [3] | [4] | [5] | [6] | [7] | [8] | [10] | [11] | [12] | [13] | [14] | [16] | [17] | [18] | [19]
active: [9] 11.2 µM | [20] 23.9 µM

CCn1nc(Cc2ccccc2)cc1C1CCN(C[C@H]2C[C@H](N(C)[C@@H](C(=O)O)C(C)C)C[C@@H]2c2cccc(F)c2)CC1
inactive: [1] | [2] | [3] | [4] | [5] | [6] | [7] | [8] | [9] | [10] | [11] | [12] | [13] | [14] | [16] | [17] | [18] | [19]
active: [20] 12.9 µM

CC(=O)OCCC(C)C
inactive: [1] | [2] | [3] | [4] | [5] | [6] | [7] | [8] | [9] | [10] | [11] | [12] | [13] | [14] | [16] | [17] | [18] | [19]
